# Bioassay records as filed in PubChem.
# NALP3 yeast inh: NALP3 inflammasome inhibitors in reconstituted yeast, primary screen, luminescence, uHTS; inhibition, % at 10 µM; Yeast reconstituted NLRP3/ASC/caspase-1, beta-gal luminescence, 24 h; 330,000 tested, 0.39% active;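 active = inhibition of 50% or more; inactive = inhibition below 50%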;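 note: plate controls were induced DMSO wells for no effect and uninduced yeast grown without galactose for full effect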
# tim10-1 inh: growth inhibitors of tim10-1 mutant yeast, primary screen, luminescence, uHTS. S. cerevisiae tim10-1 ts strain growth, BacTiter-Glo, 24 h. inhibition, % at 20 µM. 330,000 tested, 2.2% active;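 active = inhibition of at least 40%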;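 note: mutant grown at 25 °C; 0% = DMSO wells with yeast and 100% = wells holding no yeast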
# TIM10 inh: growth inhibitors of isogenic TIM10 control yeast, primary screen, counter-screen for tim10-1 yeast inhibitor project, luminescence, uHTS | inhibition, % at 10 µM | AID 463195, 2010 | 330,000 tested, 1.4% active | S. cerevisiae TIM10 strain growth, BacTiter-Glo luminescence, 24 h;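 active = inhibition of 40% or more at the single tested concentration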;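 note: wild-type TIM10 isogenic control strain grown at permissive 25 °C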
# tim23-1 inh: growth inhibitors of tim23-1 mutant yeast, primary screen, luminescence, uHTS; 330,000 tested, 1.3% active; S. cerevisiae tim23-1 growth, BacTiter-Glo luminescence, 24 h; inhibition, % at 20 µM;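 active = growth inhibition of the mutant yeast at or above 50%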;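 note: temperature-sensitive mutant grown at 25 °C; plate controls were DMSO-treated mutant yeast for no effect and medium wells lacking yeast for full effect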
# NALP1 inh: NALP1 inflammasome inhibitors in reconstituted yeast, colorimetric, S. cerevisiae, triplicate retest. S. cerevisiae NALP1/ASC/caspase-1 growth, X-gal OD620, 72 h. inhibition, % at 10 µM. 280,000 tested, 0.61% active. AID 2071, 2009; in the data active = inhibition mostly above about 24%, no sharp cut-off; inactive = mostly below about 32%
# PfHsp90 yeast 2: growth inhibition of PfHsp90-expressing yeast, primary screen, antimalarial PfHsp90 inhibitor project, S. cerevisiae, BacTiter-Glo luminescence, single point, set 2 | inhibition, % at 9.4 µM | 310,000 tested, 0.32% active | BacTiter-Glo ATP, 48 h; yeast lacking PDR1 and PDR3 efflux regulators;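 active = every replicate shows inhibition above about 80%, whatever the replicate mean, limit read from the data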;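 note: 0% = DMSO neutral controls and 100% = 20 µM radicicol positive controls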
# tim10 confirm: growth inhibitors of wild-type TIM10 yeast, confirmation, counter-screen for tim10-1 synthetic lethality project, single concentration, luminescence, S. cerevisiae; 4,600 tested, 63% active; inhibition, % at 10 µM; shares compounds with TIM10 inh; AID 463215, 2010; S. cerevisiae tim10 strain growth, BacTiter-Glo luminescence, 24 h;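 active = inhibition of yeast growth at or above a set limit in either of two replicates at 10 µM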;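 note: this counterscreen used the strain with wild-type TIM10; 0% = yeast with DMSO and 100% = medium wells lacking yeast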
# * marks the source's active call; other numbers are inactive results; nt = no result shown. Shown are actives, neighbours in structure and some others; about 4.1% of the full set was active somewhere.
SMILES,NALP3 yeast inh,tim10-1 inh,TIM10 inh,tim23-1 inh,NALP1 inh,PfHsp90 yeast 2,tim10 confirm
COC(=O)c1sc2nc(C)nc(SCC(=O)Nc3sccc3C(N)=O)c2c1C,16,1,-9,-1,nt,nt,nt
CCCCC(=O)NC(=S)Nc1ccccc1N1CCCCC1,-21,37,44*,44,10,-30,-33
Cc1c([N+](=O)[O-])cc(C(=O)Oc2ccc(Br)cc2C(=S)N2CCCCC2)cc1[N+](=O)[O-],31,34,44*,21,3,-28,32*
COc1ccccc1N1CCN(C2CCCN(C(=O)CCN3CCCCO3)C2)CC1 (stereo not given),7,-11,12,12,4,24,nt
C=CCN(c1ccccc1OC)S(=O)(=O)c1cccc(C(=O)OCC(=O)c2c(N)n(C)c(=O)n(C)c2=O)c1,nt,nt,nt,nt,nt,13,nt
CC(c1ccc(F)cc1)n1c(-c2ccc3ccccc3n2)n[nH]c1=S (stereo not given),17,6,46*,49,-1,-48,23
Cc1ccccc1NCC(=O)N/N=C/c1c[nH]c2ccccc12,15,27,47*,35,9,15,8
O=C(Nc1ccc(Cc2ccncc2)cc1)c1ccc(Br)o1,27,6,44*,34,40,-5,36*
O=C(NCC(=O)N1CCN(Cc2c(F)cccc2Cl)CC1)c1cccc(Cl)c1,24,-6,-18,-17,nt,nt,nt
Cc1ccc(NC(=O)CSc2nncn2N)cc1C,18,2,-4,-9,-15,-10,nt
CCOCCn1ccc2c(OCC(=O)NCCc3ccc(OC)c(OC)c3)cccc2c1=O,11,17,9,16,nt,-12,nt
O=C(CCN1CCOCC1)NNC(=O)Nc1cccc([N+](=O)[O-])c1,12,-20,-1,-6,4,3,nt
CCN(CC)CCn1nc2c3c(cccc3c1=O)-c1ccccc1-2,-31,3,-1,-31,20,30,nt
O=C(Nc1ccc(Cl)c(Cl)c1)Nc1ccccc1NS(=O)(=O)c1cccs1,5,20,47*,-142,31,5,25
Cc1ccc(C(=O)O/N=C/c2c(N3CCOCC3)n(C)c3ccccc23)cc1,47,31,42*,40,-4,-6,32*
COc1ccc(O)c(-c2cc(-c3cccc(Br)c3)n[nH]2)c1,1,8,53*,-52,7,94*,62*
C#CCSc1nnnn1-c1cccc(Cl)c1,14,4,49*,19,-2,8,-23
COc1cccc(-c2cc(C(=O)N3CCN(C(c4ccccc4)c4ccccc4)CC3)no2)c1,18,40,57*,30,8,-20,44*
O=C(CCN1C(=O)/C(=C\c2ccccc2)SC1=S)N1CCOCC1,15,17,19,12,-12,30,nt
CC(C)CN(C(=O)Cn1ccccc1=O)C1CCS(=O)(=O)C1 (stereo not given),10,-20,-2,-7,nt,3,nt
O=C(COC(=O)C1=COCCO1)Nc1ccc([N+](=O)[O-])cc1C(F)(F)F,21,-10,2,0,nt,nt,nt
Cc1[nH]n(-c2ccccc2)c(=O)c1N=Nc1ccc2c(c1)OCO2,9,-13,-12,-13,8,10,nt
CC(=O)c1cccc(N=Nc2c(C)[nH]c3ccccc23)c1,26,21,41*,17,30,-25,29
O=C(c1cnn2c1NC(c1ccc(Br)cc1)CC2C(F)(F)F)N1CCN(C23CC4CC(CC(C4)C2)C3)CC1 (stereo not given),5,35,42*,41,4,nt,14
O=C(Nc1ccc(F)c(Cl)c1)c1ccc2c(=O)n3c(nc2c1)CCCCC3,30,29,60*,42,22,20,46*
SMILES,NALP3 yeast inh,tim10-1 inh,TIM10 inh,tim23-1 inh,NALP1 inh,PfHsp90 yeast 2,tim10 confirm
COc1ccc(/C=C/C(=O)Oc2ccc(C)c(C)c2)cc1OC,14,27,8,17,4,-1,nt
O=C1Nc2ccc(Br)cc2C12NNc1ccccc1O2 (stereo not given),23,22,45*,-20,-26,106*,69*
CCCc1nc2oc3cc(OC)ccc3c(=O)c2c(=O)n1CCc1ccccc1,20,15,2,45,-3,8,nt
CC(C)C[C@H](NC(=O)N1CCn2c1nc1ccccc12)C(=O)N[C@@H](C(=O)O)c1ccccc1,-8,2,6,-2,1,16,nt
CC(C)(C)c1ccc(C(=O)NC(=S)NCc2cccnc2)cc1,20,38,41*,45,22,9,30*
CC1/C(=N/O)CC(c2ccccc2)N(C)C1c1ccccc1 (stereo not given),20,27,52*,20,1,43,55*
Cc1cc(C(=O)C(C)OC(=O)c2cnccn2)c(C)n1-c1ccccc1 (stereo not given),6,30,5,25,nt,-8,nt
Cc1c(C)c(C)c(S(=O)(=O)NCCC(=O)N2CCN(Cc3ccc(C#N)cc3)CC2)c(C)c1C,9,9,3,4,nt,-15,nt
CCc1cc2c(=O)c(-c3nc4ccccc4[nH]3)coc2cc1OC(=O)N1CCOCC1,36,17,57*,19,28,7,62*
O=C(Nc1ccccn1)c1ccc2c(=O)n3c(nc2c1)CCCCC3,29,14,51*,48,nt,-10,35*
Cc1noc(C)c1CCC(=O)NC1CCCN(Cc2ccc(CC(C)C)cc2)C1 (stereo not given),8,2,13,-1,22,-47,nt
COc1cc(C)c(Br)cc1S(=O)(=O)NCc1ccncc1,3,4,-9,0,14,-5,nt
Cc1ccccc1Oc1nc2c(C)cccn2c(=O)c1/C=C(\C#N)C(=O)NC1CCS(=O)(=O)C1 (stereo not given),3,18,41*,17,6,6,16
O=C1CN(C(=O)/C=C/c2ccc(Cl)cc2)c2ccccc2N1,14,-1,18,39,25,-10,nt
Cc1cc2nc(C)n3c4ccccc4nc3n2n1,16,38,59*,43,-14,19,45*
FC(F)(F)c1nnc(-c2ccccc2)nc1Sc1ccccc1,32,36,45*,43,17,2,22
CC1CCCC(C)N1C(=O)COC(=O)CCC1CCCC1 (stereo not given),16,8,-5,0,5,-6,nt
S=C(NCc1ccccc1Cl)Nc1ccccc1Cl,10,28,43*,38,-4,-27,38*
